PubChem BioAssay AID651820 (National Center for Advancing Translational Sciences (NCATS), 2012)
Among all 340,000 compounds or so, about 12,000 (3.5%) were called active. About 18% were inconclusive and are not listed. Calls come from the whole dose curve; as a rule, active = well fitted inhibition curve with a large enough effect; inconclusive = small, poorly fitted or top-dose-only effect, or another doubt; inactive = no such curve, though single readings can be large or run the other way. Only a selection was taken, and actives are over-represented in it overall.

Test: qHTS Assay for Inhibitors of Hepatitis C Virus (HCV)
Conditions: Huh7.5.1 HCVcc-Cre infection, luciferase reporter, 44 h; series mostly up to 41.8 µM; activity change, negative = inhibition: at the top concentration
Excerpt: Hepatitis C virus (HCV) infects about 200 million people in the world. Many infected people progress to chronic liver disease including cirrhosis with a risk of developing liver cancer. To date, there is no effective vaccine for hepatitis C. Current therapy based on interferon is only effective in about half of the patients and is associated with significant adverse effects. The fraction of people with HCV who can complete a successful treatment is estimated to be no more than 10 percent. Recent development of direct-acting antivirals against HCV, such as protease and polymerase inhibitors, is promising but still requires combination with peginterferon and ribavirin for maximal efficacy. In addition, these agents are associated with high rate of resistance and many have significant side effects. Due to the lack of a culture system for infectious HCV, the search for new HCV drugs has been greatly hampered. […] High-throughput screening (HTS) with an infectious HCV system would cover the complete spectrum of potentially druggable targets in all stages of HCV lifecycle, and would have more biological relevance than other cell-based assays. Moreover, targeting several key processes in the viral life cycle may not only increase antiviral efficacy; more importantly, it may also reduce the capacity of the virus to develop resistance to the compound. The goal of this project is to identify novel HCV inhibitors as new therapies for hepatitis C, using a highly sensitive and specific assay platform which is based on a HCV infectious cell culture system established in the laboratory and adapted for high-throughput HCV drug screen. NIH Chemical Genomics Center [NCGC] NIH Molecular Libraries Probe Centers Network [MLPCN] MLPCN Grant: MH095511 Assay Submitter (PI): Jake Liang, NIDDK
The assay will start with plating 1,000 cells/well in 3 µL volume and culture for 4 h. Then 23 nL of compounds from the library collection will be added to each well, followed by adding 2.5 µL of HCVcc-Cre virus (~ 0.5 moi) and further cultured for 44 h before the luciferase assay. A volume of 4.5 µL luciferase substrates will be added to each well and the plates will be incubated at room temperature for 15 min. and then read for 15 sec. for the luciferase activity
% is set by controls: 0 for no effect and ±100 for the full control effect.

Compound | activity change, negative = inhibition | Potency
CC(C)Cn1c(SCC(=O)Nc2ccc(Cl)cc2F)nc(O)cc1=O | 30.9% (inactive) | 
CC1(C)C/C(=N/Nc2ccc([N+](=O)[O-])cc2[N+](=O)[O-])C(C)(C)O1 | -10.5% (inactive) | 
CC[C@]1(C(=O)OC)[C@H]2C(=O)N(Cc3ccccc3)C(=O)[C@H]2[C@H]2CN=C(SCc3ccc(C#N)cc3)N21 | -29.6% [at 8.37 µM] (inactive) | 
CCOC(=O)C(=O)Nc1nc(-c2ccccc2)c(CC)s1 | -1.32% (inactive) | 
C[C@@H]1C[C@@H]2O[C@H]2/C=C\C=C\C(=O)Cc2c(Cl)c(O)cc(O)c2C(=O)O1 |  | 3.16 µM (active)
COCCNC(=S)N/N=C/c1c(C)[nH]c2ccccc12 |  | 10 µM (active)
O=C(CSCC(=O)Nc1cccc([N+](=O)[O-])c1)Nc1ccccc1 | 11.5% (inactive) | 
S=C(Nc1ccc(Cl)cc1Cl)N1CCCC1 | 9.86% (inactive) | 
COc1ccccc1C(=O)NCCC(=O)NC1=NCCS1 | 5.53% (inactive) | 
COc1ccc(S(=O)(=O)N2C[C@H]3CON(C)[C@H]3C[C@H]2c2cccc(Br)c2)cc1 | 28% [at 8.37 µM] (inactive) | 
O=C1CCCC2=C1C(c1ccccc1)n1c(s/c(=C/c3cccc(F)c3)c1=O)=N2 (stereo unspecified) | -3.9% (inactive) | 
CC(C)(C)OC(=O)C[C@@H]1C/C=C\C[C@@H](CC(=O)NCCO)C(=O)N[C@H](Cc2c[nH]c3ccccc23)COC1=O | 12.1% (inactive) | 
CCOc1cc(/C=N/NC(=O)c2cc(-c3ccccc3)nc3ccccc23)ccc1O | -10.3% (inactive) | 
Cc1oc2c(c1C(=O)N1CCOCC1)C(=O)c1ccccc1C2=O |  | 5.62 µM (active)
COc1ccc(C(=O)OCC(=O)c2ccc(Cl)s2)c(OC)c1OC |  | 2.51 µM (active)
COc1cc(Cl)c(C)cc1NC(=O)CSc1nnc(CN2CCCC2)o1 | 9.24% (inactive) | 
COc1ccc(C(=O)O)cc1S(=O)(=O)NC1CCN(Cc2ccccc2)CC1 | 19.7% (inactive) | 
CCOc1c2ccc(C(=O)NC3CCCc4ccccc43)cc2nn1CC (stereo unspecified) |  | 3.55 µM (active)
COc1cc2c(cc1CNC[C@H]1O[C@@H](n3cnc(C(N)=O)n3)[C@H](O)[C@@H]1O)OCO2 | 7.98% (inactive) | 
Cc1ccc(-c2nc(CSCC(=O)NC3CCN(Cc4ccccc4)CC3)c(C)o2)cc1 |  | 12.6 µM (active)
O=C(c1cc2cc(F)ccc2[nH]1)N1CCN(c2ccc(F)cc2)CC1 | -3.92% (inactive) | 
COC(=O)c1ccc(CNC(=O)c2ccc(S(=O)(=O)N3CCCCCC3)cc2)cc1 | 4.24% (inactive) | 
Oc1c(C=Nc2cccc3nsnc23)ccc2ccccc12 | -29.7% (inactive) | 
Cc1cc2oc(=O)cc(CN3CCN(Cc4ccccc4)CC3)c2cc1C | -11.3% (inactive) | 
Cc1ccc(S(=O)(=O)N2CCN(C(=O)COC(=O)/C=C/c3cccc(Cl)c3)CC2)c(C)c1 | -24.1% (inactive) | 
COc1cccc2oc(CCc3ccccc3)cc(=O)c12 | 8.5% (inactive) | 

Compound | activity change, negative = inhibition | Potency
COc1ccccc1N(CC(=O)N/N=C(\C)c1ccccc1O)S(=O)(=O)c1ccc(C)cc1 |  | 10 µM (active)
COc1ccc(-c2nc3cc([N+](=O)[O-])ccc3o2)cc1OC | 13.9% (inactive) | 
CC(=O)c1ccc(S(=O)(=O)N2CCN(C(=O)/C=C/c3ccc4ccccc4n3)CC2)cc1 | -8.42% (inactive) | 
CC(CN1CCOCC1)OC(=O)c1ccc(Cl)cc1Cl (stereo unspecified) | 17.4% (inactive) | 
COCCN(CCOC)C(=S)Nc1ccccc1Cl | -9.93% (inactive) | 
O=C(N/N=C/c1c(Cl)[nH]c2ccccc12)c1sc2ccccc2c1Cl |  | 10 µM (active)
Cc1ccccc1-c1cc(C(=O)NCc2cccs2)n(CC2CC(c3cccnc3)=NO2)n1 (stereo unspecified) | -8.14% (inactive) | 
Cc1ccsc1C(=O)NC1CCCCC1C (stereo unspecified) | 4.79% (inactive) | 
CCOC(=O)CCC(NC(=O)c1ccc(CNc2nc3cc(C(F)(F)F)ccc3nc2C(=O)OCC)cc1)C(=O)OCC (stereo unspecified) | -22.8% (inactive) | 
N#CC1(NC(=O)COC(=O)CSc2ccc(F)cc2)CCCCC1 | -8.69% (inactive) | 
CN1CCN(C2Cc3ccc(Cl)cc3Sc3ccc(F)cc32)CC1 (stereo unspecified) |  | 31.6 µM (active)
CC(NC(=O)CSc1nc2c(cc1C#N)CN(C)CC2)c1ccccc1 (stereo unspecified) | -20.5% (inactive) | 
Cc1ccc(-c2nn(-c3ccc(F)cc3)cc2C(=O)NCC(c2cccs2)N2CCOCC2)cc1 (stereo unspecified) | -26.8% (inactive) | 
O=C1N[C@H](Cc2ccccc2)C(=O)N[C@H]1Cc1cn(S(=O)(=O)c2ccccc2)c2ccccc12 | 8.46% (inactive) | 
N#CC(Cc1cc2ccccc2n1S(=O)(=O)c1ccccc1)OCc1ccccc1 (stereo unspecified) | -4.57% (inactive) | 
Oc1ccc(/C=N/Nc2ccc(C(F)(F)F)cn2)cc1O |  | 3.55 µM (active)
CCCCCCC(=O)Nc1nc(C)c(-c2csc(Nc3cc(Cl)ccc3OC)n2)s1 | -20.7% (inactive) | 
CC(=O)c1c(C)[nH]c(C(=O)COc2ccc3c(C)cc(=O)oc3c2)c1C | -0.953% (inactive) | 
CCCN(CC1CC1)C(=O)COC(=O)c1ccc(C)cc1O | -14.8% (inactive) | 
COc1ccc(S(=O)(=O)N(CC(=O)N/N=C/c2ccccc2C(=O)O)c2ccccc2OC)cc1 | 19.8% (inactive) | 
O=C(c1ccc(Cl)nc1)N1CCN(S(=O)(=O)c2ccc3c(c2)OCCO3)CC1 | -7.42% (inactive) | 
CCOC(=O)c1ccc(NC(=O)C2CC(=O)N(c3ccc4c(c3)OCCO4)C2)cc1 (stereo unspecified) | 7.75% (inactive) | 
C=CCNc1scc(-c2ccccc2)[n+]1CC=C | 3.32% (inactive) | 
COC(=O)[C@@]1(C)[C@H]2C(=O)N(Cc3ccccc3)C(=O)[C@H]2[C@H]2CN=C(SCC3CC3)N21 | -7.38% [at 8.37 µM] (inactive) | 
CC(C)(C)S(=O)(=O)N1Cc2cc(CO)cc(CCO)c2[C@H]1CCO | 13.6% (inactive) | 
